Source: PubChem (National Center for Advancing Translational Sciences (NCATS))
USP1-UAF1 inh = USP1/UAF1 (human) deubiquitinase inhibition; AID 743255; O94782; Potency, µM (top dose mostly 57.1 µM), hits mostly inhibitors; actives 0.23% (n = 390,000); recombinant USP1/UAF1, Ub-Rhodamine cleavage fluorescence; also: nearly all actives have a fitted effect of over 60% in size
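USP1/UAF1 complex (1 nM) preincubated 15 min at room temperature with compound, then Ub-Rho substrate (150 nM final) added. Kinetic fluorescence at 480/540 nm over 6 reads at 60 s intervals; 50 mM HEPES pH 7.8, 0.5 mM EDTA, 0.1 mg/ml BSA, 1 mM TCEP, 0.01% Tween-20.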
EPAC1 ag = activates human EPAC1 exchange factor; EPAC1 agonist qHTS, biochemical assay; response scale: 100% = response to 6.5 mM cAMP; Potency, µM (series often up to 154 µM), hits mostly activators; actives 0.073% (n = 360,000); also: nearly all actives have a fitted effect of over 60% in size
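EPAC1 100 nM, Rap1B–BODIPY-GDP 250 nM, unlabeled GDP 50 uM; compound titration; 5 min RT; kinetic read ex480/em540 at 5-min intervals ×30 min; data normalized to 6.5 mM cAMP agonist control.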
EPAC2 antag = blocks human EPAC2 exchange factor | Q8WZA2 | EPAC2 GEF exchange of Rap1B-BODIPY-GDP, fluorescence | Potency, µM (doses to about 114 µM), usual class: inhibitors | actives 0.18% (n = 360,000) | AID 720708; also: nearly all actives have a fitted effect of over 45% in size
Target sequence (Q8WZA2 whole entry, looked up): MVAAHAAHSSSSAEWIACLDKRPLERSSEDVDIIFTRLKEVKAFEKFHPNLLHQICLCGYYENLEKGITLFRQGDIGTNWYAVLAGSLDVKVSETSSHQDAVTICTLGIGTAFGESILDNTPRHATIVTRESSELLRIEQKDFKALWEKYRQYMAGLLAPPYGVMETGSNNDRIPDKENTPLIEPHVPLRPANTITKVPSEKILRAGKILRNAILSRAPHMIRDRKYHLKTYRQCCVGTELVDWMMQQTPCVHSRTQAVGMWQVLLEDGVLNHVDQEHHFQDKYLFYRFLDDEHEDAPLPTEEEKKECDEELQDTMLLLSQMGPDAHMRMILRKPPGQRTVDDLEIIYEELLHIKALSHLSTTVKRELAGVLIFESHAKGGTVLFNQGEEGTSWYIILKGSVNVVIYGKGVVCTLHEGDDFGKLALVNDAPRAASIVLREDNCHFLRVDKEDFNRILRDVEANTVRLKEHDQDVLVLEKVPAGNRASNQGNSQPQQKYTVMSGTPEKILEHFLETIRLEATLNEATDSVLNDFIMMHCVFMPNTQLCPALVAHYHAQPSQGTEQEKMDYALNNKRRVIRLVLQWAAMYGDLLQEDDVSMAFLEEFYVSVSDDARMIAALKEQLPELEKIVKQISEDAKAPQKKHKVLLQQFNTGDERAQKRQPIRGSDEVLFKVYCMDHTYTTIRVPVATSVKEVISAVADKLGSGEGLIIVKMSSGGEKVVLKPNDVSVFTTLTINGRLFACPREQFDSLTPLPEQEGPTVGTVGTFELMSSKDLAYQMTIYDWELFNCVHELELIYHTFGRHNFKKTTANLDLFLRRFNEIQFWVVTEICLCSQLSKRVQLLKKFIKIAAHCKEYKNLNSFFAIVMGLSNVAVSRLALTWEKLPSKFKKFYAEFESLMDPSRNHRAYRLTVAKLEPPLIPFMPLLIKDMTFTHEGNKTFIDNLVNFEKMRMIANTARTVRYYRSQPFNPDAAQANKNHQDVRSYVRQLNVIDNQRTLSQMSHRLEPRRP
VDR inhibitor = vitamin D3 receptor (human) inhibition. P11473. VDR-SRC2-3 peptide fluorescence polarization, 2 h. Potency, µM, actives largely listed as inhibitors. actives 0.93% (n = 400,000). AID 504847
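Measured by FP: displacement of SRC2-3 coactivator peptide from VDR by library compounds, following a two-hour ambient incubation.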
EPAC1 antagonist = antagonists of human EPAC1. EPAC1 GEF assay, Rap1b-BODIPY-GDP exchange fluorescence. Potency, µM (doses to about 115 µM), actives largely listed as inhibitors. actives 0.14% (n = 360,000). AID 720709; also: nearly all actives have a fitted effect of over 50% in size
EPAC2 ag = activates human EPAC2 exchange factor | Potency, µM (series often up to 154 µM), most hits filed as activators | AID 720711 | Q8WZA2 | actives 0.079% (n = 360,000) | EPAC2 activation, biochemical qHTS; response scale: 100% = 6.5 mM cAMP response; also: nearly all actives have a fitted effect of over 50% in size
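EPAC2 (100 nM) mixed with Rap1B loaded with BODIPY-GDP (250 nM) plus 50 uM unlabeled GDP; compounds pinned in, 5 min RT, then read every 5 min for 30 min (ex 480, em 540 nm). Normalized to cAMP control.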
A number is an active result; - = inactive; ? = inconclusive; . = not tested or not shown; ! = not active in a repeat. Rows were chosen to be rich in hits. Some 1.2% of all compounds tested hit in one or more screens of this group. Calls follow the shape of the dose curve; as a rule, active = well fitted curve in the direction sought with a large enough effect; inconclusive = small, poorly fitted or top-dose-only effect, or another doubt; inactive = no such curve, though single readings can be large; an effect the other way counts as inactive or inconclusive.

SMILES	USP1-UAF1 inh	EPAC1 ag	EPAC2 antag	VDR inhibitor	EPAC1 antagonist	EPAC2 ag
O=C(O)C(Cc1ccccc1)N1C(=O)/C(=C/c2ccccc2)SC1=S (stereo unspecified)	-	-	?	?	-	-
O=C(O)Cc1sc(Nc2ccccc2)nc1-c1cccs1	-	-	-	79µM	-	-
CCN(CC)c1ccc(/C=C/C(=O)c2cccnc2)cc1	-	-	-	-	-	-
C=C[C@@H](C1=CC(=O)C(OC)=C(OC)C1=O)c1ccccc1	.	.	.	4µM	.	.
CC(=O)Nc1scc(-c2ccccc2)[n+]1-c1ccc(C)cc1	-	-	32µM	-	-	-
Cc1cc(O)c2c(c1)C(=O)c1cccc(O)c1C2=O	.	.	.	14µM	.	.
CCCCCCCCCCC1=C(C)C(=O)C(OC)=C(OC)C1=O	.	.	.	40µM!	.	.
COc1cc(Br)c(C(=O)c2nccc3cc(OC)c(OC)cc23)cc1OC	10µM	-	-	-	-	-
CCCN1C(=O)c2ccccc2NC1c1ccc(Cl)c(Cl)c1 (stereo unspecified)	-	-	28µM	?	-	-
Cn1c2nc(=O)n(-c3ccccc3)c(=O)c-2nc2c1CCCC2	14.1µM	?	-	.	-	-
CC1CC=CC2C1C(=O)N(Cc1ccccc1)C2c1cccc([N+](=O)[O-])c1 (stereo unspecified)	.	.	.	-	.	.
O=C(/C=C/c1ccccc1)c1ccc(NC2=NCCCS2)cc1	-	-	-	?	-	-
O=C(c1ccccc1NS(=O)(=O)c1ccccc1[N+](=O)[O-])N1CCOCC1	-	-	-	-	-	-
CCCCCOC(=O)c1[nH]c2c(c1C)C(=O)CC(c1ccco1)C2 (stereo unspecified)	-	-	-	79µM	-	-
COc1ccc(C(=O)CCN2CCCCCC2)cc1	-	-	-	28µM	-	-
O=S(=O)(Nc1cccnc1)c1cccc2ccccc12	.	.	.	-	.	.
COc1ccc(OC)c(NC(=O)CSc2nc(O)cc(=O)n2CC(C)C)c1	-	-	-	-	56.2µM	-
O=C(N/N=C\c1ccc(Cl)s1)c1ccc(Cn2cccn2)o1	-	-	-	71µM	-	-
CNC(=O)c1cnc2sc(N3CCCCCC3)nn2c1=O	-	.	.	-	.	.
CN1CCN(CC(O)COCCOc2ccc(Br)cc2)CC1 (stereo unspecified)	-	-	-	25.1µM	-	-
Cc1c(N=Cc2cc3c(cc2[N+](=O)[O-])OCO3)cccc1[N+](=O)[O-]	-	-	-	89µM	-	-
CSCC[C@H](N)C(=O)N[C@@H](C)C(=O)NCC(=O)N[C@@H](CCCN=C(N)N)C(=O)N[C@@H](CO)C(=O)NCC(=O)N[C@@H](CC(=O)O)C(=O)N[C@@H](CO)C(=O)N[C@@H](CC(=O)O)C(=O)N[C@@H](CCC(=O)O)C(=O)N[C@@H](CC(=O)O)C(=O)N[C@@H](CC(C)C)C(=O)N[C@@H](CC(C)C)C(=O)N[C@@H](CCCCN)C(=O)N[C@@H](C)C(=O)N[C@H](C(=O)O)C(C)C	.	.	.	-	.	.
O=C(/C=C/c1ccc(O)c(O)c1)c1ccccc1O	-	-	-	-	-	-
C[C@]12C=CC(=O)C=C1CCC1C2C(=O)C[C@]2(C)C1CC[C@]2(O)C(=O)CO (stereo partly specified)	.	.	.	-	.	.
Fc1ccc(C(c2nnnn2C2CCCC2)N(Cc2ccco2)CC2CCCO2)cc1 (stereo unspecified)	-	-	-	-	-	-
SMILES	USP1-UAF1 inh	EPAC1 ag	EPAC2 antag	VDR inhibitor	EPAC1 antagonist	EPAC2 ag
CC1(C)CC[C@]2(C(=O)n3ccnc3)CC[C@]3(C)[C@H](C(=O)C=C4[C@@]5(C)C=C(C#N)C(=O)C(C)(C)[C@@H]5CC[C@]43C)[C@@H]2C1	-	-	-	45µM	?	-
COc1ccc(-c2c(C3C4C=CCC(C)C4C(=O)N3Cc3ccccc3)ccc3ccccc23)cc1 (stereo unspecified)	.	.	.	-	.	.
O=C(CSc1nc2c([nH]c3ccccc32)c(=O)n1-c1ccc(F)cc1)NC1CCCCC1	-	.	.	-	.	.
Cc1ccc(CCNC(=O)C2CCCN(S(=O)(=O)c3ccc4c(c3)oc(=O)n4C)C2)cc1 (stereo unspecified)	-	.	.	-	.	.
COc1ccc(-c2nnc(SCC(=O)NC3CCCC3)nc2-c2ccc(OC)c(OC)c2)cc1OC	-	.	.	-	.	.
COc1ccc(/C=C/C(=O)c2cc(O)ccc2O)cc1	.	.	.	7.94µM	.	.
O=C(CC(Nc1cccc(Cl)c1Cl)C(=O)O)c1ccccc1 (stereo unspecified)	-	-	-	?	-	-
COc1ccc(C2=NN(c3ccccc3)C(=O)/C2=C\c2ccc(O)c(OC)c2)cc1	-	-	-	-	?	-
CC(=O)NC(c1cccs1)c1cc(Cl)c2ccccc2c1O (stereo unspecified)	.	-	?	-	-	-
COC(=O)c1cc(=O)nc2sc(-c3cccs3)nn12	-	-	-	-	-	-
CC1(C(=O)NS(=O)(=O)c2cccc(Cl)c2)CCN1C(=O)Cc1cc(F)ccc1F (stereo unspecified)	.	-	-	.	-	-
COc1ccc(-n2nnc3c(SC(C(C)=O)C(=O)N(C)C)ncnc32)cc1 (stereo unspecified)	-	-	-	7.08µM	-	-
CN(C)c1ccc(C(=O)/C=C/c2ccc(Br)cc2)cc1	-	-	-	-	-	100µM
O=C(O)c1cccc(-c2ccc(/C=N/Nc3ccc([N+](=O)[O-])cc3)o2)c1	?	-	-	-	?	-
O=Nc1c(O)ccc2cc(S(=O)(=O)O)ccc12	?	-	-	79.4µM	-	-
Cc1ccc(NC2=C(NCCO)C(=O)c3ccccc3C2=O)cc1	14µM	-	?	?	-	-
Cc1ccc(-n2c(O)c(/C=N/NC(=O)C3COc4ccccc4O3)c3ccccc3c2=O)cc1 (stereo unspecified)	-	-	-	-	-	-
